# Experimental data as given in article PMC12820563, “FoxP3 forms a head-to-head dimer in vivo and stabilizes its multimerization on adjacent microsatellites”.
# The full ranking holds about 16,000 sequences; the median of “rpm ratio (pull-down/input)” is about 0.5, and the highest 2% start at about 5.5. This excerpt belongs to a sample that is enriched for the highest values.
# Biological target: T1, MBP-FoxP3dN (Mus musculus, UniProt Q99JB6 188-423)
# T1 sequence: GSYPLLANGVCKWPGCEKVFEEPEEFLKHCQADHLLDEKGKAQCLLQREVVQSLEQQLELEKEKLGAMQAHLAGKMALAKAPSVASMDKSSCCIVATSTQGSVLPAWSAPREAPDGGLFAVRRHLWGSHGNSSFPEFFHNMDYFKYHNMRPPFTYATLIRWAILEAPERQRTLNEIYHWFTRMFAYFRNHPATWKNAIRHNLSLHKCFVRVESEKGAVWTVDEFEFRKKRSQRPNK
# Experiment: PD-seq (MBP pull-down with sequencing); 20 mM Tris-HCl pH 7.5, 100 mM NaCl, 1.5 mM MgCl2, 0.4 uM protein, 0.1 uM dsDNA library, 30 min, room temperature, amylose pull-down; high values mean tight binding
# Conditions: protein: recombinant; tags: His6-MBP; chain copies: 2; dsDNA, one strand shown
# Method in brief: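 His6-MBP-tagged mouse FoxP3 or FoxP1 fragment lacking the N-terminus, expressed in E. coli, was mixed at 0.4 µM with 0.1 µM Klenow-filled double-stranded degenerate DNA library. Incubation was 30 min at room temperature in Tris pH 7.5 buffer with NaCl and MgCl2. Complexes were caught on amylose resin and washed three times; DNA was released with proteinase K, PCR-barcoded and Illumina-sequenced. Binding is reads-per-million enrichment, pull-down over input, with replicates pooled.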
row,Sequence,binding signal
1,GATGATTGTTCTCCCAGCTGATGAATTCTATACATCGAGTAAACAAATTTTCCTAATCTTTCTGTTCAAGCGCCATCTAC,0.559 RPM ratio (pull-down/input)
2,GATGATTGTTCTCCCAGCTGATGAATTTTTGTTATCGAGTAAACAAATTTTCCTAATCTTTCTGTTCAAGCGCCATCTAC,2.29 RPM ratio (pull-down/input)
3,GATGATTGTTCTCCCAGCTGATGAATTTGTTGAGTCGAGTAAACAAATTTTCCTAATCTTTCTGTTCAAGCGCCATCTAC,5.53 RPM ratio (pull-down/input)
4,GATGATTGTTCTCCCAGCTGATGAATTAATCTATTCGAGTAAACAAATTTTCCTAATCTTTCTGTTCAAGCGCCATCTAC,0.398 RPM ratio (pull-down/input)
5,GATGATTGTTCTCCCAGCTGATGAATTACCACCCTCGAGTAAACAAATTTTCCTAATCTTTCTGTTCAAGCGCCATCTAC,0.312 RPM ratio (pull-down/input)
6,GATGATTGTTCTCCCAGCTGATGAATTGTTTGTTTCGAGTAAACAAATTTTCCTAATCTTTCTGTTCAAGCGCCATCTAC,7.87 RPM ratio (pull-down/input)
7,GATGATTGTTCTCCCAGCTGATGAATTCCGCATTTCGAGTAAACAAATTTTCCTAATCTTTCTGTTCAAGCGCCATCTAC,6.33 RPM ratio (pull-down/input)
8,GATGATTGTTCTCCCAGCTGATGAATTATGGAAATCGAGTAAACAAATTTTCCTAATCTTTCTGTTCAAGCGCCATCTAC,0.4 RPM ratio (pull-down/input)
9,GATGATTGTTCTCCCAGCTGATGAATTGGCGACGTCGAGTAAACAAATTTTCCTAATCTTTCTGTTCAAGCGCCATCTAC,0.41 RPM ratio (pull-down/input)
10,GATGATTGTTCTCCCAGCTGATGAATTGCTGCTCTCGAGTAAACAAATTTTCCTAATCTTTCTGTTCAAGCGCCATCTAC,0.662 RPM ratio (pull-down/input)
11,GATGATTGTTCTCCCAGCTGATGAATTTGTTTGCTCGAGTAAACAAATTTTCCTAATCTTTCTGTTCAAGCGCCATCTAC,7.54 RPM ratio (pull-down/input)
12,GATGATTGTTCTCCCAGCTGATGAATTCAACTGATCGAGTAAACAAATTTTCCTAATCTTTCTGTTCAAGCGCCATCTAC,0.332 RPM ratio (pull-down/input)
13,GATGATTGTTCTCCCAGCTGATGAATTTTATTAGTCGAGTAAACAAATTTTCCTAATCTTTCTGTTCAAGCGCCATCTAC,4.27 RPM ratio (pull-down/input)
14,GATGATTGTTCTCCCAGCTGATGAATTTGTGTGGTCGAGTAAACAAATTTTCCTAATCTTTCTGTTCAAGCGCCATCTAC,5.5 RPM ratio (pull-down/input)
15,GATGATTGTTCTCCCAGCTGATGAATTTCCTGCATCGAGTAAACAAATTTTCCTAATCTTTCTGTTCAAGCGCCATCTAC,0.719 RPM ratio (pull-down/input)
16,GATGATTGTTCTCCCAGCTGATGAATTCGTGGCATCGAGTAAACAAATTTTCCTAATCTTTCTGTTCAAGCGCCATCTAC,1.13 RPM ratio (pull-down/input)
17,GATGATTGTTCTCCCAGCTGATGAATTAGATCATTCGAGTAAACAAATTTTCCTAATCTTTCTGTTCAAGCGCCATCTAC,0.534 RPM ratio (pull-down/input)
18,GATGATTGTTCTCCCAGCTGATGAATTGCCACACTCGAGTAAACAAATTTTCCTAATCTTTCTGTTCAAGCGCCATCTAC,1.52 RPM ratio (pull-down/input)
19,GATGATTGTTCTCCCAGCTGATGAATTCTTTTACTCGAGTAAACAAATTTTCCTAATCTTTCTGTTCAAGCGCCATCTAC,0.312 RPM ratio (pull-down/input)
20,GATGATTGTTCTCCCAGCTGATGAATTGTTTGATTCGAGTAAACAAATTTTCCTAATCTTTCTGTTCAAGCGCCATCTAC,2.06 RPM ratio (pull-down/input)
21,GATGATTGTTCTCCCAGCTGATGAATTGCGGTATTCGAGTAAACAAATTTTCCTAATCTTTCTGTTCAAGCGCCATCTAC,1.67 RPM ratio (pull-down/input)

row,Sequence,binding signal
1,GATGATTGTTCTCCCAGCTGATGAATTTATTGTATCGAGTAAACAAATTTTCCTAATCTTTCTGTTCAAGCGCCATCTAC,5.25 RPM ratio (pull-down/input)
2,GATGATTGTTCTCCCAGCTGATGAATTTGCATTTTCGAGTAAACAAATTTTCCTAATCTTTCTGTTCAAGCGCCATCTAC,5.38 RPM ratio (pull-down/input)
3,GATGATTGTTCTCCCAGCTGATGAATTTTGCAACTCGAGTAAACAAATTTTCCTAATCTTTCTGTTCAAGCGCCATCTAC,6.24 RPM ratio (pull-down/input)
4,GATGATTGTTCTCCCAGCTGATGAATTGTTCCATTCGAGTAAACAAATTTTCCTAATCTTTCTGTTCAAGCGCCATCTAC,0.579 RPM ratio (pull-down/input)
5,GATGATTGTTCTCCCAGCTGATGAATTCTGCATCTCGAGTAAACAAATTTTCCTAATCTTTCTGTTCAAGCGCCATCTAC,6.75 RPM ratio (pull-down/input)
6,GATGATTGTTCTCCCAGCTGATGAATTAGTGCATTCGAGTAAACAAATTTTCCTAATCTTTCTGTTCAAGCGCCATCTAC,7.28 RPM ratio (pull-down/input)
7,GATGATTGTTCTCCCAGCTGATGAATTTTTTGCTTCGAGTAAACAAATTTTCCTAATCTTTCTGTTCAAGCGCCATCTAC,0.306 RPM ratio (pull-down/input)
8,GATGATTGTTCTCCCAGCTGATGAATTAAGTCCGTCGAGTAAACAAATTTTCCTAATCTTTCTGTTCAAGCGCCATCTAC,0.307 RPM ratio (pull-down/input)
9,GATGATTGTTCTCCCAGCTGATGAATTTTTTGTCTCGAGTAAACAAATTTTCCTAATCTTTCTGTTCAAGCGCCATCTAC,0.367 RPM ratio (pull-down/input)
10,GATGATTGTTCTCCCAGCTGATGAATTCGAGACATCGAGTAAACAAATTTTCCTAATCTTTCTGTTCAAGCGCCATCTAC,0.446 RPM ratio (pull-down/input)
11,GATGATTGTTCTCCCAGCTGATGAATTGTTAACTTCGAGTAAACAAATTTTCCTAATCTTTCTGTTCAAGCGCCATCTAC,0.587 RPM ratio (pull-down/input)
12,GATGATTGTTCTCCCAGCTGATGAATTCTCGCATTCGAGTAAACAAATTTTCCTAATCTTTCTGTTCAAGCGCCATCTAC,5.82 RPM ratio (pull-down/input)
13,GATGATTGTTCTCCCAGCTGATGAATTTGTAGCATCGAGTAAACAAATTTTCCTAATCTTTCTGTTCAAGCGCCATCTAC,4.88 RPM ratio (pull-down/input)
14,GATGATTGTTCTCCCAGCTGATGAATTATCAAACTCGAGTAAACAAATTTTCCTAATCTTTCTGTTCAAGCGCCATCTAC,0.363 RPM ratio (pull-down/input)
15,GATGATTGTTCTCCCAGCTGATGAATTATTAGCTTCGAGTAAACAAATTTTCCTAATCTTTCTGTTCAAGCGCCATCTAC,0.671 RPM ratio (pull-down/input)
16,GATGATTGTTCTCCCAGCTGATGAATTGTGTCGTTCGAGTAAACAAATTTTCCTAATCTTTCTGTTCAAGCGCCATCTAC,2.73 RPM ratio (pull-down/input)
17,GATGATTGTTCTCCCAGCTGATGAATTTCGGTGCTCGAGTAAACAAATTTTCCTAATCTTTCTGTTCAAGCGCCATCTAC,0.541 RPM ratio (pull-down/input)
18,GATGATTGTTCTCCCAGCTGATGAATTTGTCATTTCGAGTAAACAAATTTTCCTAATCTTTCTGTTCAAGCGCCATCTAC,5.68 RPM ratio (pull-down/input)
19,GATGATTGTTCTCCCAGCTGATGAATTATCCTGCTCGAGTAAACAAATTTTCCTAATCTTTCTGTTCAAGCGCCATCTAC,0.234 RPM ratio (pull-down/input)
20,GATGATTGTTCTCCCAGCTGATGAATTGTAAACATCGAGTAAACAAATTTTCCTAATCTTTCTGTTCAAGCGCCATCTAC,5.2 RPM ratio (pull-down/input)
